Compound activity as filed in PubChem.
Rows were chosen to be rich in hits. Some 11% of all compounds tested hit in one or more screens of this group.
SW480 rereplic: induces DNA re-replication in SW480 colon adenocarcinoma cells; AID 624297; actives 1.8% (n = 340,000); Potency, µM (series often up to 46.1 µM), for inactives: at the highest dose re-replication activation, hits mostly activators; SW480 DNA re-replication, Hoechst DNA content imaging, 48 h; note: potency is the fitted concentration of half-maximal effect; % of control where 0% means no effect; nearly all actives have a fitted effect of over 55% in size
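Cells (250 per well) received 23 nL compound or DMSO by pin tool and were kept 48 hr at 37 C, 5% CO2. Nuclei were then stained with Hoechst for 40 min and scanned for DNA content.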
VP16 counter: inhibits Gal4-VP16 luciferase reporter, ROR gamma counter-screen | Drosophila S2 Gal4-VP16 UAS-luciferase, luminescence, 20 h | actives 3.5% (n = 310,000) | Potency, µM (highest dose often 53.6 µM), for inactives: top-dose activity, negative = inhibition, actives largely listed as inhibitors | AID 2546;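 note: Gal4-VP16 expression switched on by copper sulfate through the metallothionein promoter; potency is the fitted concentration of half-maximal effect; % is set by controls: 0 for no effect and ±100 for the full control effect; nearly all actives have a fitted effect of over 50% in size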
RORgamma inh: ROR gamma (mouse) transcription inhibition. actives 5.4% (n = 310,000). AID 2551. P51450. Drosophila S2 Gal4-RORgamma UAS-luciferase reporter, 20 h. Potency, µM (doses to about 53.6 µM), without a hit: top-dose activity change, negative = inhibition, most hits filed as inhibitors; note: potency is the fitted concentration of half-maximal effect; % is set by controls: 0 for no effect and ±100 for the full control effect; nearly all actives have a fitted effect of over 60% in size
Target sequence (P51450 whole entry, looked up, the tested form may be a part): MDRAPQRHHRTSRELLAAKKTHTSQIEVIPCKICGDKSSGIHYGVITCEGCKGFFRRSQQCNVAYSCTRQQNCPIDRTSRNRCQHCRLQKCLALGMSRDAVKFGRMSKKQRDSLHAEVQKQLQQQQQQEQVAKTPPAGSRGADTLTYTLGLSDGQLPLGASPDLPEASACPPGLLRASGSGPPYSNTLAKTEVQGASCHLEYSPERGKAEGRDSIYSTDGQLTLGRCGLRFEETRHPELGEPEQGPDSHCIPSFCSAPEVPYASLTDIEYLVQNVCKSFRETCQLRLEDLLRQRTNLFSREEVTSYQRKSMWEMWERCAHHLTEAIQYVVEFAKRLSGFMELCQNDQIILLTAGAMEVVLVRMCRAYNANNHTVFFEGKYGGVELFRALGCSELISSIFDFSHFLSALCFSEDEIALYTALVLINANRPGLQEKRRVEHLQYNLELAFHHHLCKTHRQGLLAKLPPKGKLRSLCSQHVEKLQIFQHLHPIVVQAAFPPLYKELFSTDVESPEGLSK
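Schneider cells (Drosophila), stable Gal4 DBD–ROR gamma + UAS-luc; 1 hr cmpd preincubation; Cu2+ induction 700 uM final; 20 hr ambient; luminescence.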
IL1B secr inh: blocks inflammasome-driven IL-1 beta release. AID 743279. activity change, % at 57.5 µM. actives 4.7% (n = 360,000). THP-1 LPS/ATP IL-1B secretion, AlphaLISA, 16 h; active compounds read low; in the data active = activity change below about -50%; inconclusive = mostly about -30% to -49%; note: % is set by controls: 0 for no effect and ±100 for the full control effect
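THP-1 cells pretreated 1 hr with compounds (up to 57.5 uM final), then stimulated with LPS (250 ng/mL final) plus ATP (1.25 mM final); secreted IL-1B measured by AlphaLISA after 16 hr, decreased signal indicating inhibition.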
MCF10A rerep: induces DNA re-replication in MCF 10a normal breast cells | actives 2.9% (n = 350,000) | AID 624296 | Potency, µM (doses to about 46.1 µM), inactives show at the top dose activity, positive = re-replication, most hits filed as activators | MCF 10A DNA re-replication, Hoechst nuclear intensity, 48 h; note: potency is the fitted concentration of half-maximal effect; % of control where 0% means no effect; nearly all actives have a fitted effect of over 50% in size
Active calls of the source: *; i = inactive; ? = inconclusive; / = no result shown; [ ] = dose if it differs, or a comment. Unless noted, calls come from the whole dose curve; as a rule, active = well fitted curve in the direction sought with a large enough effect; inconclusive = small, poorly fitted or top-dose-only effect, or another doubt; inactive = no such curve, though single readings can be large; an effect the other way counts as inactive or inconclusive.

SMILES	SW480 rereplic	VP16 counter	RORgamma inh	IL1B secr inh	MCF10A rerep
COc1ccc(CN(C(=O)CSc2nnc(-c3c[nH]c4ccccc34)o2)c2ccc(F)cc2)cc1OC	7%	-21%	?	-83*	4.1µM*
COc1ccnc(CSC(N)=Nc2cccc(C(F)(F)F)c2)c1	?	13µM*	6.3µM*	-104*	-32%
CN1CCc2c(sc3c2c(=O)n(-c2ccccc2)c2nnc(SCc4ccc(Cl)cc4)n32)C1	0%	-18%	19%	-81*	2%
COc1ccc(N2CCN(c3ccc(S(=O)(=O)N(C(C)C)C(C)C)cn3)CC2)cc1	-12%	-1%	?	6	8%
Cc1ccsc1C(=O)N1CCC1(C)C(=O)NS(=O)(=O)c1cccc(F)c1 (stereo unspecified)	/	/	/	18	/
CCN(Cc1ccncc1)C(=S)NCc1ccccc1	4%	1%	6%	-3	11%
CCCN(C(=O)CSc1nnc(-c2ccncc2)n1CCC)c1c(N)n(Cc2ccccc2)c(=O)[nH]c1=O	/	/	/	-4	/
COc1ccc(OC)c(/C=N/NC(=O)c2cc3c(OC)c(OC)ccc3[nH]2)c1	-2%	-6%	24%	32	?
CC(C)Oc1ccc(C(=O)NC(=S)Nc2ccc(CN3CCOCC3)cc2)cc1	-7%	13µM*	7.1µM*	-27	4%
CCOC(=O)/C(C)=N/NC(=O)c1ccc([N+](=O)[O-])cc1	7%	-11%	-136%	0	-28%
CC1CCN(C2=NC(=O)/C(=C/c3cn(-c4ccccc4)nc3-c3cccc(S(=O)(=O)N(C)C)c3)S2)CC1	21µM*	-5%	2%	-30	5%
CC(=O)N1CCN(Cc2cc(=O)oc3ccccc23)CC1	/	/	/	14	/
Nc1nc2ccccc2n1C(=O)c1ccc(F)cc1	0%	11µM*	2.2µM*	-9	-6%
COc1cc(C=O)c(Br)cc1OCc1ccc(C)cc1	?	?	-36%	54	9.2µM*
Cc1ccc(-c2nnc(N3CCN(C(=O)COc4cccc(C)c4)CC3)c3ccccc23)cc1	-14%	?	16%	-86*	6%
O=C(/C=C/c1ccc2c(c1)OCCO2)c1ccccc1	?	?	12%	?	?
CCN1CCCc2cc(CN(CCN3CCOCC3)C(=S)Nc3ccc(C)cc3)ccc21	16%	-20%[10 µM]	3.5µM*	4	?
NC(=O)SCC(=O)Nc1ccc(Cl)cc1	11%	-23%	?	-89*	?
Nc1nc2ccccc2n1C(=O)c1ccccc1	27%	5µM*	0.63µM*	9	6%
O=C(NCCN1C(=O)S/C(=C\c2ccc(Cl)cc2)C1=O)C1=COCCO1	0%	/	/	7	2%
Cc1ccc(C(=O)/C=C/c2ccc(-c3ccc(C)cc3)o2)cc1	69%	?	37%	-14	21µM*
CCOc1cc(N2CCOCC2)c(OCC)cc1NC(=O)c1ccccc1N1CCCC1=O	/	/	/	0	/
CC(=O)N(C)c1ccc(N=Nc2ccc3ncccc3c2)cc1	3%	/	/	?	10%
CC(=O)Oc1c(Cl)cc(Cl)cc1/C=C/c1ccc2ccccc2n1	?	15%	19%	-66*	?
CN(C)CCCN(C(=O)c1ccc(S(=O)(=O)N2CCOCC2)cc1)c1nc2ccc(F)cc2s1	0%	-5%	3%	-12	7%
SMILES	SW480 rereplic	VP16 counter	RORgamma inh	IL1B secr inh	MCF10A rerep
Cc1ccc2sc(N3CCN(C(=O)c4ccc([N+](=O)[O-])o4)CC3)nc2c1C	2%	/	/	/	?
Cc1onc(-c2ccccc2Cl)c1C(=O)O/N=C(\N)c1ccccc1	?	6.3µM*	14µM*	-75*	?
Cc1ccc2cn[nH]c2c1NC(=S)NC(=O)c1ccccc1	0%	-4%	?	-13	4%
CCCC[C@@H]1CNC(=S)N1CCc1cccc2ccccc12	-9%	4.5µM*	1.6µM*	-21	?
COc1ccc2c(c1)NC(c1ccc(N(C)C)cc1)c1cccn1-2 (stereo unspecified)	18µM*	-2%	13%	25	?
N#Cc1nc(-c2cccc3ccccc23)oc1N1CCCCC1	?	-22%	-1%	-14	9%
O=C(N/N=C1\CCc2ccccc21)c1ccccc1O	2%	?	?	i	-7%
COc1ccccc1NC(=O)COc1ccc(/C=N/NC(=O)CSCc2cc(C)cc(C)c2)cc1	-3%	3%	-18%	3	18µM*
COc1cccc(/C=N/NC(=O)c2ccc(-c3ccccc3)cc2)c1O	?	3.2µM*	0.71µM*	97	?
C(=C\c1nccc2c1[nH]c1ccccc12)/c1ccccc1	12µM*	4µM*	1.6µM*	-2	?
O=S(=O)(c1ccccc1OC(F)(F)F)N1CCN(c2ccnc3cc(Cl)ccc23)CC1	?	-15%	41%	-4	-11%
Cc1cc(C)cc(NC(=O)c2cc(C)nn2C)c1	0%	1%	16%	-9	0%
Cc1cccc(C2c3[nH]c4ccccc4c3CCN2C(=O)c2cc(CC(C)C)[nH]c(=O)n2)n1 (stereo unspecified)	24%	?	13µM*	3	5%
C=CCOc1c(/C=N\NC(N)=O)cccc1OC	?	-2%	5%	-4	12%
C(=C\c1ccc2ccccc2n1)/c1ccccc1	?	-8%	0%	6	12%
O=C(O)CCS(=O)(=O)c1nc(-c2cccs2)cc(C(F)(F)F)n1	?	?	?	-29	?
Cc1ccc(S(=O)(=O)CC(CN2CCCCC2)N2CCCCC2)cc1 (stereo unspecified)	-1%	-19%	2.8µM*	-98*	?
Cc1c(O)ccc2c(CN3CCN(C/C=C/c4ccccc4)CC3)cc(=O)oc12	22%	-9%	29%	-77*	-2%
CCN(CC(=O)Nc1c(F)cccc1F)C(=O)c1ccc(OCC(=O)N2CCOCC2)c(OC)c1	-132%	/	/	10	-10%
Cc1cc(C)c(Cn2cnc3ccccc32)c(C)c1	?	-56%	5.6µM*	?	-2%
CC(NCC(O)c1ccc([N+](=O)[O-])cc1)C12CC3CC(CC(C3)C1)C2 (stereo unspecified)	2%	?	-6%	-85*	17%
CCN(CC)CCN(C(=O)c1ccc2ccccc2c1)c1nc2ccc(F)cc2s1	29%	3%	-10%	17	1%
COc1cccc(C(=O)NC(=S)Nc2ccccc2N2CCOCC2)c1	7%	6.3µM*	4µM*	-7	29%
O=C(C[C@H]1CC[C@@H](NS(=O)(=O)c2ccccc2)[C@@H](CO)O1)NCc1ccc(Cl)c(Cl)c1	/	/	/	21	/
